Screen size: about 71,000 compounds; about 1,800 (2.5%) were called active. Roughly 26% stayed inconclusive and do not appear here. The entries come from a sample that favours actives as a whole. Values without a mark were called inactive. The call rests on the fitted dose curve; in most records, active means well fitted activation curve with a large enough effect in the signal ratio, with a control signal flat (not every such curve was filed as active); inconclusive means small, poorly fitted or top-dose-only effect, or effect the other way, or a change in a side signal; inactive means flat fitted curve, though single readings scatter; the % refers to the signal ratio.
Potency means the concentration at half of the fitted maximal effect.

A short description of this assay: Cell signaling CRE-BLA (Fsk stim). On activity change, negative = inhibition: % of control where 0% means no effect. The conditions noted are these: CHO CRE-bla reporter (cAMP response element driving beta-lactamase), forskolin EC10, beta-lactamase ratio; series mostly up to 38.2 µM; activity change, negative = inhibition: at the top concentration. The procedure, abridged:
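CRE-bla CHO cells stimulated with EC10 NKH 477 (water-soluble forskolin) and compound titrations, 3 h at 37C; beta-lactamase read with CCF4 after 2 h at room temperature. Activity from 460/530 nm emission ratio, AC50 values for positive or negative modulation.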
As for `COc1ccc(Oc2ncc3nc(C)c(=O)n(-c4ccccc4)c3n2)cc1`, the “activity change, negative = inhibition” value was 3.91%.
As to `Fc1ccc(Br)cc1/C=N/n1cnnc1`, the “activity change, negative = inhibition” value was -0.497%.
With `Cc1nc2nc(SCC(=O)NCc3ccco3)nn2c(C)c1Cc1ccccc1`, the “activity change, negative = inhibition” value was -8.05%.
Take `CC(=O)Nc1cccc(Oc2cc(C#N)c(C#N)cc2N2CCOCC2)c1`: the Potency is 5.01 µM (active).
As to `Cc1ccc(Br)cc1`, the “activity change, negative = inhibition” value is -7.98%.
Turning to `c1cncc(CNc2ccnc(-c3ccc4c(c3)OCO4)n2)c1`, the “activity change, negative = inhibition” value is -27%.
As for `Cc1cc(NC(=O)CN2CCCCC2C)nc2c1c(=O)oc1ccccc12` (centres undefined), the “activity change, negative = inhibition” value is 15.3%.
Consider `CC(C)(C)c1nc(NCC2CCCO2)c2nnn(Cc3ccccc3)c2n1` (centres undefined), for which the “activity change, negative = inhibition” value was 7.95%.
The same measure, in the same setting: the same measure for `O=C(NCc1ccco1)c1nc(-c2ccccc2)n(-c2ccccc2)n1`: -3.72%.
As for `O=C1c2cccnc2C(=O)N1Cc1cccs1`, the “activity change, negative = inhibition” value is -18.3%.
On to `COc1cc2c(cc1OC)C(c1ccc(C)o1)CC(=O)N2` (centres undefined), for which the “activity change, negative = inhibition” value is 17.5%.
Still for that read-out and setting: the same measure for `Cc1cc(N=CC2=C(O)CCCC2=O)no1`: -1.94%; for `CC/C=C/C/C=C/C/C=C/CCCCCCCC(=O)OCC`: 7.6%; for `COC(=O)c1ccc(C(NC(=O)OCc2ccccc2)/C(C)=C/[C@@H](C)C(=O)NCc2cc(C)on2)cc1` (some centres undefined): -12.4%.
As to `CCN(CC)CCN1C(=O)C(=O)/C(=C(/O)c2ccccc2)C1c1ccccc1F` (centres undefined), the “activity change, negative = inhibition” value is 3.78%.
With `c1ccc(-n2ncc(-c3nn[nH]n3)n2)cc1`, the “activity change, negative = inhibition” value is -8.34%.
In the case of `CCOC(=O)c1cnc(-n2nc(C)cc2C)nc1Nc1cccc(C(C)=O)c1`, the “activity change, negative = inhibition” value was 3.18%.
With `CSc1nnc(CNC(=O)c2ccccc2)n1-c1ccc(F)cc1`, the “activity change, negative = inhibition” value was -5.77%.
For `Cc1cccc(NC(=O)COc2ccc(Br)cc2C)n1`, the “activity change, negative = inhibition” value is 7.56%.
As to `COc1ccc(-c2csc(N3CCN(Cc4ccc5c(c4)OCO5)CC3)n2)cc1`, the “activity change, negative = inhibition” value was -10.5%.
Regarding `Cc1nc(SCC(=O)Nc2cc(C)on2)c2c(C)c(C)sc2n1`, the Potency is 0.316 µM (active).
On to `CC(Sc1nc2ccccc2c(=O)n1Cc1ccco1)C(=O)c1ccccc1` (centres undefined), for which the “activity change, negative = inhibition” value is 4.85%.
As to `CCOC(=O)C(CCOc1cccc(CC)c1)C(=O)OCC`, the “activity change, negative = inhibition” value is -0.602%.
`CCN(CC)CCCCn1c(-c2ccccc2)nc2c(N3CCOCC3)nc(C)nc21`: the “activity change, negative = inhibition” value was 2.26%.
For the compound `CC(C)(C)OC(=O)c1c(N)n(CCCN2CCCC2=O)c2nc3ccccc3nc12`, the Potency is 10 µM (active).
Same read-out and setting: the same measure for `CCNc1nc(SCCOc2ccccc2)nc(N(C)C)n1`: 3.98 µM (active).
For `COc1cccc(-n2c(SCC(=O)NC3CCCCC3)nc3n[nH]c(C)c3c2=N)c1`, the Potency is 5.01 µM (active).
As for `O=C(O)c1c(Br)c(Br)c(Br)c(Br)c1C1c2ccc(O)cc2Oc2cc(O)ccc21`, the activity change, negative = inhibition is 4.42% [at 7.6 µM].
For `CCOC(=O)c1cnc(-n2nc(C)cc2C)nc1-n1nc(C)cc1C`, the “activity change, negative = inhibition” value was 28.9%.
As for `O=C(O)CCC(=O)NCc1ccc2[nH]c3c(c2c1)CCCC3`, the “activity change, negative = inhibition” value was -4.41%.
With `COc1ccc(-n2nnc3c(=O)n(CC(=O)OCc4ccccc4)cnc32)cc1`, the “activity change, negative = inhibition” value is 6.57%.
Consider `CCOC(=O)NC(C(F)(F)F)(C(F)(F)F)P(=O)(c1ccccc1)c1ccccc1`, for which the “activity change, negative = inhibition” value was -3.9%.
Take `CCSC1(SCC)N=C(N)C2(C#N)C(c3ccccc3)NC(C)=CC12C#N` (centres undefined): the “activity change, negative = inhibition” value was -14.9%.
`C=C(C)C1CC=C(C)C(O)C1` (centres undefined): the “activity change, negative = inhibition” value was -2.45%.
On to `COC(=O)C1(C)C=CCN1C(=O)c1ccccc1` (centres undefined), for which the “activity change, negative = inhibition” value was -3.13%.
Still for that read-out and setting: the same measure for `Cn1c(CNC(=O)C(C)(C)C)nc2ccccc21`: 4.87%; for `O=C(CN1CCOCC1)Nc1c(-c2ccccc2)c2cc(Br)ccc2[nH]c1=O`: -5.45%.
With `Cc1cc(N(C)C)cc(C)[n+]1[O-]`, the “activity change, negative = inhibition” value was 2.28%.
In the case of `Cc1ccc2c(NC(=O)C3CC3)cccc2n1`, the “activity change, negative = inhibition” value was -5.14%.
On to `CCCCNc1nc(C)nc2c1nc(-c1ccccc1)n2CCCCN(CC)CC`, for which the “activity change, negative = inhibition” value was 6.32%.
As for `Cc1c2c(nc3ccccc13)-c1cccc(=O)n1C2`, the Potency was 1.58 µM (active).
With `COc1ccc(-n2nnc3c(=O)n(CC(=O)N4CCC(Cc5ccccc5)CC4)cnc32)cc1`, the “activity change, negative = inhibition” value was -7.64%.
With `CCOC(=O)c1ccc(-n2c(C)nc3c(cnn3-c3ccccc3C)c2=O)cc1`, the “activity change, negative = inhibition” value was 4.93%.
On to `CCOCC(=O)Nc1sc2c(c1C(=O)OCC)CCCC2`, for which the Potency was 10 µM (active).
As to `COc1cccc(-c2nn(C)c3sc(C(=O)N4CCN(c5ccccc5)CC4)cc23)c1`, the Potency was 2.51 µM (active).
Consider `Cc1c(NC(=O)Nc2ccccc2Cl)sc(=S)n1C`, for which the “activity change, negative = inhibition” value is 9.49%.
Regarding `COc1cccc(Cn2c(=O)c(-c3ccccc3)nc3cnc(OC)nc32)c1`, the Potency is 10 µM (active).
In the case of `CCCC(NC(=O)c1ccccc1)c1nc2ccccc2n1Cc1ccc(C(=O)OC)o1` (centres undefined), the “activity change, negative = inhibition” value is 10.7%.
`Cc1cc(NC(=O)CCC2COc3ccccc3O2)no1` (centres undefined): the “activity change, negative = inhibition” value is -1.78%.
Consider `CCc1ccc(N(CC)c2ncnc3nc[nH]c23)cc1`, for which the “activity change, negative = inhibition” value was -5.12%.
Regarding `O=C1C(c2[nH]c3ccccc3c2O)=Nc2ccccc21`, the “activity change, negative = inhibition” value is -11.5%.
On the same count and under the same terms, the same measure for `O=C(CC1(O)C(=O)N(CN2CCOCC2)c2ccccc21)c1ccccc1` (centres undefined): 1.72%.
The same measure, in the same setting: the same measure for `Cc1ccnc(SCCn2c(N(C)Cc3ccccc3)nc3c2c(=O)n(C)c(=O)n3C)n1`: -5.53%.
For the compound `COc1ccc(N2CCN(C(=O)CSc3nc4cc(OC)c(OC)cc4cc3C#N)CC2)cc1`, the Potency was 10 µM (active).

(Values after PubChem BioAssay AID662 (National Center for Advancing Translational Sciences (NCATS), 2007).)
